# Results from PMC5540273 (PLoS ONE, 2017).
# What was measured:
# Conditions in all cases: concentration: 1 μM, replicates: in singlicate; n = 1
# RIPK5 = test system: RIPK5
# ROCK1 = test system: ROCK1
# ROCK2 = test system: ROCK2
# ROS1 = test system: ROS1
# [1] = test system: RPS6KA4(Kin.Dom.1-N-terminal)
# [2] = test system: RPS6KA4(Kin.Dom.2-C-terminal)
# [3] = test system: RPS6KA5(Kin.Dom.1-N-terminal)
# [4] = test system: RPS6KA5(Kin.Dom.2-C-terminal)
# [5] = test system: T1, RSK1(Kin.Dom.1-N-terminal)
# T1 construct: gene RPS6KA1
# [6] = test system: T2, RSK1(Kin.Dom.2-C-terminal)
# T2 construct: gene RPS6KA1
# 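Note: KINOMEscan kinase panel screen.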
SMILES,%Inh (RIPK5),%Inh (ROCK1),%Inh (ROCK2),%Inh (ROS1),%Inh [1],%Inh [2],%Inh [3],%Inh [4],%Inh [5],%Inh [6]
CSc1ccc(-c2cc3ncnc(SCC(=O)O)c3s2)cc1,0%,0%,0%,3%,0%,0%,0%,0%,9%,12%
NS(=O)(=O)c1cccc(-c2ccc3nccc(-c4cccc(S(N)(=O)=O)c4)c3c2)c1 [GW867253],11%,37%,37%,0%,0%,0%,4%,7%,0%,23%
O=c1cc(N2CCOCC2)nc2n(Cc3cccc(Cl)c3Cl)c(C3CC3)nn12 [GSK2358994],7%,0%,0%,0%,0%,16%,0%,0%,0%,17%
Cc1cccc(-c2nc(-c3ccc(S(C)(=O)=O)cc3)sc2-c2ccncc2)c1,18%,16%,0%,23%,0%,3%,11%,9%,0%,34%
COCCNC(=O)c1ccc(-c2cc(C(=O)NC3CC3)cc(F)c2C)cc1 [GW868318],38%,37%,47%,5%,36%,6%,18%,21%,21%,18%
